Compound activity (PubChem BioAssay)
Shown are actives, neighbours in structure and some others; about 11% of the full set was active somewhere.
JMJD2A Tudor: JMJD2A Tudor domain (human) inhibition | AID 504339 | Potency, µM (doses to about 114 µM), hits mostly inhibitors | O75164 | AlphaScreen JMJD2A-Tudor / H3K4me3 peptide binding | hit rate 4.4% among 390,000; also: nearly all actives have a fitted effect of over 50% in size
PLK1 PBD inh: inhibitors of human PLK1 polo-box domain binding; Plk1 PBD binding of FITC phosphopeptide, fluorescence polarization; AID 720504; P53350; hit rate 2.8% among 360,000; Potency, µM, actives largely listed as inhibitors; also: series mostly up to about 57 µM; nearly all actives have a fitted effect of over 65% in size
Target sequence (P53350 whole entry, looked up, the tested form may be a part): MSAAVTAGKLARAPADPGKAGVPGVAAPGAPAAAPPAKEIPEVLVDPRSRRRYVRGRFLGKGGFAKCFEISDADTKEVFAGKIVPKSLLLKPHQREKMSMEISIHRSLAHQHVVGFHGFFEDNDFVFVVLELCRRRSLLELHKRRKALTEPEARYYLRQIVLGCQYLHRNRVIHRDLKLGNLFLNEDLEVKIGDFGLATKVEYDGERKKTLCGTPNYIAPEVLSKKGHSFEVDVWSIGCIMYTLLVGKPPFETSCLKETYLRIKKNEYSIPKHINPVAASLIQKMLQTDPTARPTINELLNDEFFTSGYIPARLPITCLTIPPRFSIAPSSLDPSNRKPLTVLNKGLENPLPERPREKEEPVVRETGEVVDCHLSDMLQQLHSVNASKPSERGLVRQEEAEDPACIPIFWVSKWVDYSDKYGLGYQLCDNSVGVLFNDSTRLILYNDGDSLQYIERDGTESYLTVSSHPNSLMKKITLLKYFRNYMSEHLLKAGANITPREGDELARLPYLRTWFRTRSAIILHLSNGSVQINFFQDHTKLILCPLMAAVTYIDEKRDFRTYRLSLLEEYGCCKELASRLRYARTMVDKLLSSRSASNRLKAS
BAZ2B inh: inhibitors of human BAZ2B bromodomain; hit rate 4.4% among 360,000; Potency, µM (top dose mostly 114 µM), actives largely listed as inhibitors; AlphaScreen BAZ2B-H3K14Ac peptide displacement; AID 504333; also: nearly all actives have a fitted effect of over 60% in size
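AlphaScreen displacement: compounds (up to 110uM) incubated 30 min at room temperature with a preformed 50 nM BAZ2B/50 nM biotinylated H3K14Ac peptide complex in PBS pH 7.4 with Tween-20. Donor and acceptor beads at 10 ug/mL final added, 20 min light-protected before reading.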
HP1b binding inh: HP1-beta chromodomain-methylated histone interaction inhibition. P83916. AlphaScreen HP1-beta / biotin-H3K9me3 peptide binding. Potency, µM (highest dose often 114 µM), actives largely listed as inhibitors. hit rate 0.56% among 390,000. AID 540317; also: nearly all actives have a fitted effect of over 70% in size
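AlphaScreen: HP1-beta (50 nM) preformed 30 min with biotin-H3(1-18)K9me3 peptide (50 nM) in PBS pH 7.4, 0.01% Tween-20. Compound added for 30 min at RT, then streptavidin donor/nickel chelate acceptor beads (10 ug/mL) for 30 min.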
G9a block: blocks human histone lysine methyltransferase G9a; Q96KQ7; G9a H3K9 monomethylation, AlphaScreen, 2 h; Potency, µM (series often up to 102 µM), usual class: inhibitors; hit rate 8.8% among 350,000; AID 504332; also: nearly all actives have a fitted effect of over 75% in size
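Signal arises when biotinylated H3K9 peptide, once monomethylated, bridges streptavidin donor and antibody-captured acceptor beads. Enzyme at 20 nM was preincubated 15 min with test compounds; peptide 500 nM and SAM 20 uM then reacted for 2 h.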
VDR inhibitor: vitamin D3 receptor (human) inhibition | hit rate 0.93% among 400,000 | Potency, µM, usual class: inhibitors | VDR-SRC2-3 peptide fluorescence polarization, 2 h
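Compounds are added to VDR with labelled SRC2-3 coactivator peptide and held 2 h at room temperature. Inhibition of the VDR–peptide interaction is then read as a change in fluorescence polarization.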
Large screens that a line does not name were inactive; ! = not confirmed by another sample. Calls follow the shape of the dose curve; as a rule, active = well fitted curve in the direction sought with a large enough effect; inconclusive = small, poorly fitted or top-dose-only effect, or another doubt; inactive = no such curve, though single readings can be large; an effect the other way counts as inactive or inconclusive.

Cc1cccc(N2CCN(S(=O)(=O)c3ccc(-c4cc(C(F)(F)F)on4)s3)CC2)c1C	none (no result: PLK1 PBD inh)
Cn1cnnc1SCC(=O)NN1C(=O)NC(C)(c2ccccc2)C1=O (stereo not drawn)	G9a block 22µM
COc1ccc(N2CCN(C(CNC(=O)C(=O)NCCCn3ccnc3)c3cccnc3)CC2)cc1 (stereo not drawn)	JMJD2A Tudor 45µM, G9a block inconclusive (no result: BAZ2B inh)
CCc1cccc(C)c1NC(=O)CSc1nc2ccncc2[nH]1	none
O=C(N/N=C/c1ccc(Cl)cc1Cl)c1ccncc1	BAZ2B inh inconclusive (no result: G9a block)
Cc1ccc(/C=N/n2c(C3CCCCC3)n[nH]c2=S)s1	G9a block 8.9µM
CCOc1ccc(NC(=O)CCc2c(C)nc3c4c(C)cc(C)nc4nn3c2C)cc1	none (no result: PLK1 PBD inh)
Cc1ccc(N2C(N)=C(C#N)C(c3cccs3)C3=C2CC(C)(C)CC3=O)cc1 (stereo not drawn)	JMJD2A Tudor inconclusive, G9a block inconclusive
C[C@H]1CN([C@@H](C)CO)C(=O)c2cc(Br)cnc2O[C@@H]1CN(C)C(=O)Nc1ccc(C(F)(F)F)cc1	none (no result: JMJD2A Tudor, BAZ2B inh, HP1b binding inh, G9a block, VDR inhibitor)
O=C(NCCCc1ccncc1)C1CCC(=O)N(Cc2cccc(F)c2)C1 (stereo not drawn)	PLK1 PBD inh 30µM, VDR inhibitor inconclusive
Cc1ccc(CCNC(=O)C2CCCN(S(=O)(=O)c3ccc4c(c3)oc(=O)n4C)C2)cc1 (stereo not drawn)	none (no result: PLK1 PBD inh)
C[C@H](N)c1nnc(SCC(=O)N(C)C)o1	JMJD2A Tudor inconclusive, BAZ2B inh inconclusive, G9a block 8.91µM
CCOC(=O)Cc1csc(NC(=O)NC2(C(F)(F)F)Oc3cc(Cl)c(Cl)cc3O2)n1	JMJD2A Tudor inconclusive, PLK1 PBD inh 21.2µM, BAZ2B inh inconclusive, G9a block 12.6µM
Cc1ccc(-n2c(SCC(N)=O)nnc2-c2ccc(S(=O)(=O)N3CCCCC3)cc2)c(C)c1	JMJD2A Tudor inconclusive, G9a block 40µM
COc1ccc(CN2CCN(CCCc3ccccc3)CC2)c(OC)c1	BAZ2B inh 32µM, G9a block 4µM (no result: JMJD2A Tudor, PLK1 PBD inh, HP1b binding inh, VDR inhibitor)
O=C(N/N=C/c1cccc([N+](=O)[O-])c1)c1ccc2c(c1)OCCO2	none
COc1ccccc1-c1nc(-c2ccc(Br)o2)no1	G9a block 50µM!
Cc1c(C)n(C)c2ccc(C(=O)Nc3cccc4ccccc34)cc12	JMJD2A Tudor inconclusive, BAZ2B inh inconclusive, HP1b binding inh inconclusive, G9a block 50µM
O=C(CSc1nnc(C2CC2)n1Cc1ccccc1)c1ccc(S(=O)(=O)N2CCOCC2)cc1	G9a block 3.2µM
CC1CCN(CCCCOc2ccc(Br)cc2)CC1	JMJD2A Tudor 5µM, G9a block inconclusive
FC(F)(F)c1cccc(NC(=S)Nc2ccc(Cl)c(Cl)c2)c1	none (no result: G9a block)
CCOc1cc(C2C3=C(CC(C)(C)CC3=O)OC3=C2C(=O)CC(C)(C)C3)cc([N+](=O)[O-])c1O	PLK1 PBD inh 34µM, BAZ2B inh inconclusive, G9a block inconclusive
O=C(CSCCSCC(=O)c1ccco1)c1ccco1	BAZ2B inh inconclusive, G9a block 10µM (no result: JMJD2A Tudor, PLK1 PBD inh, HP1b binding inh, VDR inhibitor)
COc1cc(CN2C[C@@H](CO)O[C@@H](n3cnc4c(NCc5ccc(F)cc5)ncnc43)C2)cc(OC)c1OC	none (no result: JMJD2A Tudor, BAZ2B inh, HP1b binding inh, G9a block, VDR inhibitor)
CNC(=O)c1c(C)[nH]c(=S)c(C#N)c1-c1ccco1	JMJD2A Tudor 17.8µM, PLK1 PBD inh inconclusive, BAZ2B inh inconclusive, HP1b binding inh inconclusive, VDR inhibitor inconclusive (no result: G9a block)
CC1CCCN(C(=O)C2CCN(CC3CC=CCC3)CC2)C1 (stereo not drawn)	JMJD2A Tudor 8.9µM, HP1b binding inh inconclusive, G9a block inconclusive
CC(C)=CCC/C(C)=C/CC/C(C)=C/CC/C(C)=C/CC1=C(C)C(=O)c2ccccc2C1=O	BAZ2B inh inconclusive, G9a block inconclusive, VDR inhibitor inconclusive
C=CC[n+]1c(-c2ccc(Cl)cc2Cl)csc1Nc1ccc(NC(C)=O)cc1	JMJD2A Tudor 28µM, BAZ2B inh 28µM, HP1b binding inh inconclusive, G9a block 40µM
COc1cc(/C=C(/C#N)C(=O)Nc2ccccc2)c(Br)cc1OCc1ccc(C(=O)O)cc1	JMJD2A Tudor inconclusive, PLK1 PBD inh 23.8µM, BAZ2B inh inconclusive, G9a block inconclusive, VDR inhibitor 50.1µM
Cc1ccc(CNC(=O)c2ccc3c(c2)nc(C)n3-c2cccc(F)c2)cc1	none (no result: PLK1 PBD inh)
CC(C)NC(=O)N1CC[C@@]2(CCCN(C(=O)c3cnccn3)C2)C1	none (no result: JMJD2A Tudor, PLK1 PBD inh, BAZ2B inh, HP1b binding inh)
COc1ccc(NC(=O)Cn2c(=O)oc3cc(S(=O)(=O)N4CCCCCC4)ccc32)cc1OC	none (no result: PLK1 PBD inh)
CN1CCN(CCOc2ccc(-c3ccccc3)cc2)CC1	BAZ2B inh inconclusive, G9a block 50µM
COc1c(C=O)c(O)cc2c1C(=O)c1ccccc1C2=O	G9a block 5µM, VDR inhibitor 7.1µM (no result: JMJD2A Tudor, PLK1 PBD inh, BAZ2B inh, HP1b binding inh)
COC(=O)c1c(NC(=S)NN2CCN(C)CC2)sc2c1CCC(C)C2 (stereo not drawn)	JMJD2A Tudor inconclusive, BAZ2B inh inconclusive, HP1b binding inh inconclusive, G9a block 45µM
CC(C)CNc1nc(C#N)nc(Nc2ccccc2)n1	none (no result: PLK1 PBD inh, BAZ2B inh, HP1b binding inh, G9a block, VDR inhibitor)
CC(C)N1CCC2(CC1)C(C#N)=C(N)NC(S)=C2C#N	G9a block 1.6µM (no result: JMJD2A Tudor, PLK1 PBD inh, HP1b binding inh, VDR inhibitor)
COC(=O)N1CCC2(CC1)CCN(C(c1ccccc1)c1ccccc1)CC2	none (no result: JMJD2A Tudor, PLK1 PBD inh, BAZ2B inh, HP1b binding inh)
CCC1CCCCN1S(=O)(=O)c1ccc(C(=O)Nc2nnc(-c3ccccc3Cl)o2)cc1 (stereo not drawn)	PLK1 PBD inh inconclusive
C/C(=N\Nc1ccc(Cl)c(C(=O)O)c1)c1cc2ccccc2o1	BAZ2B inh inconclusive, G9a block 28.2µM
Cc1ccc(-c2c(C#N)c(N)nc3c2CCCCCC3)o1	none
COc1cc(C(=O)ON=C2C(C)=CC(=O)C=C2C)cc(OC)c1OC	PLK1 PBD inh inconclusive, BAZ2B inh inconclusive, G9a block 32µM, VDR inhibitor 89µM
Cc1n[nH]c(=O)c2c(NC(=O)CSc3nncn3C(C)C)oc(C)c12	G9a block inconclusive
CC1CCCCN1S(=O)(=O)c1ccc(C(=O)N(CCCN(C)C)c2nc3cc4c(cc3s2)OCO4)cc1 (stereo not drawn)	JMJD2A Tudor inconclusive, BAZ2B inh inconclusive, G9a block 50µM
COc1ccc(OC)c(C2C(C(=O)c3ccc(C)o3)=C(O)C(=O)N2c2cc(C)on2)c1 (stereo not drawn)	JMJD2A Tudor inconclusive, PLK1 PBD inh 24µM, G9a block 50µM, VDR inhibitor inconclusive
CSc1ccc(CCNC(=O)CCc2nnc3ccc(N4CCC5(CC4)OCCO5)nn23)cc1	none
CCn1c(C)c(C)c2cc(C(=O)NCCN3CCCCCC3)ccc21	JMJD2A Tudor 45µM, BAZ2B inh 22µM, G9a block 50µM
Cn1ccc2cc(S(=O)(=O)N3CCCC(C(=O)NCc4ccc(F)cc4)C3)ccc21 (stereo not drawn)	none (no result: PLK1 PBD inh)
Nc1ccccc1SCc1csc(-c2ccc(Cl)cc2)n1	PLK1 PBD inh 9.5µM, G9a block 35µM, VDR inhibitor inconclusive
